PubChem BioAssay (NCATS)
Records with an inconclusive call do not appear. Calls of active or inactive are those of the source. The call rests on the fitted dose curve; in most records, active means well fitted curve in the direction sought with a large enough effect; inconclusive means small, poorly fitted or top-dose-only effect, or another doubt; inactive means no such curve, though single readings can be large; an effect the other way counts as inactive or inconclusive.

Assays:
[1] = target: Metallo-beta-lactamase type 2 (Klebsiella pneumoniae) (UniProt C7C422); test: qHTS to identify inhibitors of the New Delhi Metallo-beta-lactamase (NDM): assay validation screen against the NCATS LOPAC Collection (AID 1794843); conditions: NDM-1 enzyme, nitrocefin hydrolysis, absorbance 485 nm; series mostly up to 38.4 µM;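 further: nitrocefin turnover by NDM-1 measured as 485 nm absorbance at plateau; on the % scale 0 is the no-effect control and ±100 the full control effect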
Outline: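 NDM-1 at 2 nM final in 50 mM HEPES pH 7.0, 1 uM ZnSO4, 0.01% Tween20, preincubated with LOPAC compounds pinned in DMSO; 50 uM nitrocefin (stock) added. Hydrolysis read as absorbance at 485 nm in the plateau phase.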

[2] = target: Glutathione peroxidase 1 (Homo sapiens) (UniProt P07203); test: Primary qHTS Assay for Inhibitors of Recombinant Selenoprotein Glutathione Peroxidase 1 (GPX1) (AID 1845191); conditions: recombinant GPX1, GR-coupled NADPH fluorescence, 15 min; series mostly up to 48.8 µM; further: nearly all actives have a fitted effect of over 65% in size
Outline: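 Recombinant GPX1 (10 nM final) was preincubated with compound for 30 min at room temperature, then reacted with 1 mM GSH, 0.5 mM CHP, 0.5 mM NADPH and 100 nM glutathione reductase; NADPH fluorescence (340/450 nm) was read at 0 and 15 min.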

[3] = target: Phospholipid hydroperoxide glutathione peroxidase GPX4 (Homo sapiens) (UniProt P36969); test: Primary qHTS Assay for Inhibitors of Recombinant Selenoprotein Glutathione Peroxidase 4 (GPX4) (AID 1845192); conditions: recombinant GPX4, GR-coupled NADPH fluorescence, 15 min; series mostly up to 50 µM; further: nearly all actives have a fitted effect of over 65% in size
Outline: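 GR-coupled readout: 100 nM GR, 1 mM GSH, 0.5 mM NADPH; NADPH fluorescence (ex 340/em 450 nm) read at t=0 and after 15 min RT. GPX4 200 nM, preincubated 30 min with compound; substrate 0.5 mM CHP.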

[4] = HepG2 viability counterscreen (readout 2: ATP content) against the NCATS DSHEA and TCM libraries (AID 1794840); conditions: ATP content luminescence; series mostly up to 27.3 µM;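 further: HepG2 cells exposed to substances for about 24 h; 0% is about no effect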
Outline: (§1)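 HepG2 cells (1,000 cells/well) attached ~4 h, then treated ~24 h at 37C with substances. Protease activity read by GF-AFC (25 uM final, 30 min, Ex/Em 380/510 nm); ATP content then by CellTiter-Glo luminescence.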

[5] = target: Cytochrome P450 3A4 (Homo sapiens) (UniProt P08684); test: qHTS for inhibitors of CYP3A4 against the NCATS DSHEA and TCM libraries (AID 1919971); conditions: recombinant CYP3A4 enzyme activity, luminescence qHTS; series mostly up to 34.1 µM;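 further: on the % scale 0 is the no-effect control and ±100 the full control effect; inhibition lowers luminescence from luciferin made by CYP3A4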
Outline: (§2)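 Read-out is luminescence after P450-Glo detection (30 min, RT). Before that: 15 min compound–enzyme preincubation, then 30-45 min reaction with 1x NADPH regeneration solution, substrate concentration isoform-specific.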

[6] = target: Cytochrome P450 2D6 (Homo sapiens) (UniProt P10635); test: qHTS for inhibitors of CYP2D6 against the NCATS DSHEA and TCM libraries (AID 1919972); conditions: CYP2D6 enzymatic inhibition, luminescence qHTS; series mostly up to 34.1 µM; further: on the % scale 0 is the no-effect control and ±100 the full control effect
Outline: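 Luminescent P450-Glo read-out of CYP2D6 turnover of a luciferin substrate after NADPH-driven reaction of 30-45 min at room temperature. Compounds were first preincubated 15 min with enzyme at titrated concentrations; quinidine was the intraplate control.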

[7] = target: Cytochrome P450 2C9 (Homo sapiens) (UniProt P11712); test: qHTS for inhibitors of CYP2C9 against the NCATS DSHEA and TCM libraries (AID 1919973); conditions: recombinant CYP2C9 enzyme activity, luminescence; series mostly up to 34.1 µM;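 further: luminogenic pro-luciferin CYP2C9 substrate turned into luciferin with NADPH regeneration; on the % scale 0 is the no-effect control and ±100 the full control effect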
Outline: as §2

[8] = target: Cytochrome P450 2C19 (Homo sapiens) (UniProt P33261); test: qHTS for inhibitors of CYP2C19 against the NCATS DSHEA and TCM libraries (AID 1919974); conditions: CYP2C19 enzyme inhibition, luminescence qHTS; series mostly up to 34.1 µM;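 further: luminescence from luciferin released by CYP2C19 oxidation of a pro-luciferin substrate; on the % scale 0 is the no-effect control and ±100 the full control effect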
Outline: as §2

[9] = KB-3-1 P-gp reporter qHTS against the NCATS DSHEA and TCM libraries (AID 1919975); conditions: KB-3-1 parental cells, CellTiter-Glo luminescence viability, 72 h; series mostly up to 26.1 µM; further: 0% is about no effect
Outline: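 Parental KB-3-1 human cervical adenocarcinoma cells (500 cells/well, DMEM + 10% FBS) were treated with substances for ~72 h at 37C; viability was read by CellTiter-Glo luminescence.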

[10] = target: Cytochrome P450 1A2 (Homo sapiens) (UniProt P05177); test: qHTS for inhibitors of CYPIA2 against the NCATS DSHEA and TCM libraries (AID 1919976); conditions: recombinant CYP1A2 enzyme activity, luminescence; series mostly up to 37 µM
Outline: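 CYP1A2 + luciferin substrate, 100 mM KPO4-type buffer; cmpd 15 min RT; 1x NADPH regen, 30-45 min RT dark; detection reagent 30 min RT; luminescence. Minus-enzyme wells as background; furafylline intraplate control.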

[11] = qHTS Counterscreen for compound interference against the NCATS DSHEA and TCM libraries (AID 1919978); conditions: firefly luciferase detection reagent interference, luminescence; further: % of control where 0% means no effect
Outline: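 D-luciferin (1 uM final) or 100 mM potassium phosphate buffer alone was preincubated 15 min at RT with compounds (19.5 nM to 39.8 uM final). Luciferin detection reagent was then added and luminescence read after 30 min at RT.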

[12] = Dual reporter qHTS for agonist of Pregnane X Receptor (hPXR) against the NCATS DSHEA and TCM libraries: Fluorescence readout (AID 1920058); conditions: PXR dual reporter cells; series mostly up to 40 µM; further: 0% is about no effect
Outline: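 HepG2 hPXR-Luc, 2000 cells/well, 5 h attach; cpds ~24 h, 37 °C/5% CO2; CellTiter-Fluor 1 h; fluor. Ex/Em 405/540 nm = viability.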

[13] = target: Nuclear receptor subfamily 1 group I member 2 (Homo sapiens) (UniProt O75469); test: Dual reporter qHTS for agonist of Pregnane X Receptor (hPXR) against the NCATS DSHEA and TCM libraries: Luminescence readout (AID 1920059); conditions: hPXR dual reporter cells, luciferase luminescence agonist; series mostly up to 40 µM; further: 0% is about no effect
Outline: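 hPXR-LucHepG2 cells in phenol red-free DMEM with 5% charcoal-stripped FBS, 2000 cells/well, attached 5 h, then exposed 24 h at 37C to compounds; rifampicin as positive agonist control (2.8 nM–92 uM). Luciferase luminescence read.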

[14] = target: Nuclear receptor subfamily 1 group I member 2 (Homo sapiens) (UniProt O75469); test: Dual reporter qHTS for antagonist of Pregnane X Receptor (hPXR) against the NCATS DSHEA and TCM libraries: Luminescence Readout (AID 1920060); conditions: hPXR dual reporter cells, luciferase luminescence, antagonist mode; series mostly up to 40 µM;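 further: HepG2 cells carrying hPXR luciferase reporter stimulated with rifampicin at 2 µM; 0% is about no effect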
Outline: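 hPXR-Luc HepG2 cells exposed 24 h at 37 C to compounds with 2 uM rifampicin in antagonist mode; luciferase luminescence measured by ONE-Glo, with CellTiter-Fluor viability read beforehand.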

[15] = target: Nuclear receptor subfamily 1 group I member 3 (Homo sapiens) (UniProt Q14994); test: Primary qHTS for agonist of constitutive androstane receptor (CAR) against the NCATS DSHEA and TCM libraries (AID 1794839); conditions: CAR agonist reporter cells, qHTS luminescence, CAR antagonist co-added at 0.75 µM; series mostly up to 40 µM;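 further: HepG2 cells expressing human CAR with a CYP2B6 reporter plus PK11195 antagonist; 0% is about no effect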
Outline: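 HepG2-CYP2B6-hCAR cells (2,500/well) were attached for 5 h, then treated for 24 h at 37 °C with compounds plus 0.75 µM PK11195. Luciferase luminescence (ONE-Glo) was read, with CellTiter-Fluor viability (Ex/Em 405/540 nm).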

[16] = HepG2 viability counterscreen (readout 1: protease activity) against the NCATS DSHEA and TCM libraries (AID 1794841); conditions: qHTS concentration series; series mostly up to 27.3 µM;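 further: cells exposed to compounds for about 24 h before the protease read; 0% is about no effect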
Outline: as §1

Sequence of Cytochrome P450 1A2 (Homo sapiens) (P05177 whole entry, looked up): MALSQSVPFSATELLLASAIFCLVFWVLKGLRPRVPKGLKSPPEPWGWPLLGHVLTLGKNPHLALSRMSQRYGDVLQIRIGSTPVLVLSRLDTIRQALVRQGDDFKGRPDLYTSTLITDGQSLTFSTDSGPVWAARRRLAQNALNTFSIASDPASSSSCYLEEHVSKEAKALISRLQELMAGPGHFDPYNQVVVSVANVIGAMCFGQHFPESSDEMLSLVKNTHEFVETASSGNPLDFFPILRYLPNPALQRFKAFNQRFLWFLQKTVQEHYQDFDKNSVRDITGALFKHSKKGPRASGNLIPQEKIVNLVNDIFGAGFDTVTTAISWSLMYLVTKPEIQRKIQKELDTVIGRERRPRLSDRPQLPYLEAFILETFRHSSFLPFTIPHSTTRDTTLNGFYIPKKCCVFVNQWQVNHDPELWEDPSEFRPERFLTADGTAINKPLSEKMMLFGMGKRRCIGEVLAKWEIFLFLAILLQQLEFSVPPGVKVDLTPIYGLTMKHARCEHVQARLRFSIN
Sequence of Cytochrome P450 2D6 (Homo sapiens) (P10635 whole entry, looked up): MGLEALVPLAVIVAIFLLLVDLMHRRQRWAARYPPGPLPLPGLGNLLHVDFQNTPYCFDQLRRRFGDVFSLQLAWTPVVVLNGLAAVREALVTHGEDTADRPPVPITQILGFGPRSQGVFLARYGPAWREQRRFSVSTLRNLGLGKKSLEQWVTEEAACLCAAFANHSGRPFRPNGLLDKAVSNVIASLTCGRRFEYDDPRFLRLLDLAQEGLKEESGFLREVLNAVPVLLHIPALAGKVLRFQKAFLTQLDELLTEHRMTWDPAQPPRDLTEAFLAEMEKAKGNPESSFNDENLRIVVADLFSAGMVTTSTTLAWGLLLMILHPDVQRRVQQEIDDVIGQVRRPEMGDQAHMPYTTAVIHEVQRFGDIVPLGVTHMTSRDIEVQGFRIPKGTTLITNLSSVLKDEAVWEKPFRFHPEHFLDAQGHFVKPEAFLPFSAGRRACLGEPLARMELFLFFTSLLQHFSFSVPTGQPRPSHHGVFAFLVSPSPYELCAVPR
Sequence of Nuclear receptor subfamily 1 group I member 3 (Homo sapiens) (Q14994 whole entry, looked up): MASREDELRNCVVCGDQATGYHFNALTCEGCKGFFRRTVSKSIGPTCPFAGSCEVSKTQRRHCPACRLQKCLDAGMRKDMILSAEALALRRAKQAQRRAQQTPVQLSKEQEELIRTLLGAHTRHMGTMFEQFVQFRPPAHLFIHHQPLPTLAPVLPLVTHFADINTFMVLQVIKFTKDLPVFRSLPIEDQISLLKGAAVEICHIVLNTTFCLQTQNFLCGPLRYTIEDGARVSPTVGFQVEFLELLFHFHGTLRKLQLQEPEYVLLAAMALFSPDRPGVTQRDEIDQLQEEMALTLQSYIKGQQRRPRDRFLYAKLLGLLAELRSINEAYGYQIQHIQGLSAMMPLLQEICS
Sequence of Cytochrome P450 3A4 (Homo sapiens) (P08684 whole entry, looked up, canonical isoform): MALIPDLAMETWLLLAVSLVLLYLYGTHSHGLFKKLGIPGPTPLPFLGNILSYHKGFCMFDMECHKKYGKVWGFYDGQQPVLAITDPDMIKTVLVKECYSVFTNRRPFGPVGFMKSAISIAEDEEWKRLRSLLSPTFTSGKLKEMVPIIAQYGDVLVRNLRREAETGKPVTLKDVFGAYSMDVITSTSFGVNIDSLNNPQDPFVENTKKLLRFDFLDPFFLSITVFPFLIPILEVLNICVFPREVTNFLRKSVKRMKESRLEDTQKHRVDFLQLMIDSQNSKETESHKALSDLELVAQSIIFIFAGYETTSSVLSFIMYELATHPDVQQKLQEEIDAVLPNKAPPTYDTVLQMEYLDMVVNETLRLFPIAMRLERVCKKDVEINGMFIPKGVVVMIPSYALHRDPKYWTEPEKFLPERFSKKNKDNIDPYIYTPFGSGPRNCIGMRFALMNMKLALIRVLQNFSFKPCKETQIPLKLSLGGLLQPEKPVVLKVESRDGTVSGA
Sequence of Phospholipid hydroperoxide glutathione peroxidase GPX4 (Homo sapiens) (P36969 whole entry, looked up): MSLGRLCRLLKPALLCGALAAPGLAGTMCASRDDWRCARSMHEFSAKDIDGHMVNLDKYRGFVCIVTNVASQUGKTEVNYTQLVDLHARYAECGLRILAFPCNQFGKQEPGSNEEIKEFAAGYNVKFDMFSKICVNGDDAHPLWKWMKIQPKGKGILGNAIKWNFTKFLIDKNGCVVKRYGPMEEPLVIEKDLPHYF
Sequence of Cytochrome P450 2C9 (Homo sapiens) (P11712 whole entry, looked up): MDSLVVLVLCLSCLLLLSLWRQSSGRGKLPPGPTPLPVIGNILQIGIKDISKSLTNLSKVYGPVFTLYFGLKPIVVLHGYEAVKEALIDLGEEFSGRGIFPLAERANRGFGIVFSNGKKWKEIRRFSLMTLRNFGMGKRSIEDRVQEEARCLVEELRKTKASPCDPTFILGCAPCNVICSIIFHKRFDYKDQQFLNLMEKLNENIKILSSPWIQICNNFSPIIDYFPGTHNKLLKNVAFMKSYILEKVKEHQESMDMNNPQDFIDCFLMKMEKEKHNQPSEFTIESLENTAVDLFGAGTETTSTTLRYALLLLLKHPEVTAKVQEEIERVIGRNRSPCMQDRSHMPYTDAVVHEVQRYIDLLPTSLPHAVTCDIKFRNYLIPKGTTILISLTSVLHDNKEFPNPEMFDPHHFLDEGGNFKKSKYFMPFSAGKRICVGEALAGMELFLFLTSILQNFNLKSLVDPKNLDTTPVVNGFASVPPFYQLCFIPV
Sequence of Metallo-beta-lactamase type 2 (Klebsiella pneumoniae) (C7C422 whole entry, looked up): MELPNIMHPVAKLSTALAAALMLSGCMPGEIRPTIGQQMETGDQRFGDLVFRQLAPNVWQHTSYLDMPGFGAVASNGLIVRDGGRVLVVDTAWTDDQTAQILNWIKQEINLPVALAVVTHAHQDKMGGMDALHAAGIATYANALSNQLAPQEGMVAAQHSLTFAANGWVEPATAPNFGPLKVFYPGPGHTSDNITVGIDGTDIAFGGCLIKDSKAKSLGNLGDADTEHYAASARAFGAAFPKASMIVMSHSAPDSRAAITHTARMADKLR
Sequence of Nuclear receptor subfamily 1 group I member 2 (Homo sapiens) (O75469 whole entry, looked up): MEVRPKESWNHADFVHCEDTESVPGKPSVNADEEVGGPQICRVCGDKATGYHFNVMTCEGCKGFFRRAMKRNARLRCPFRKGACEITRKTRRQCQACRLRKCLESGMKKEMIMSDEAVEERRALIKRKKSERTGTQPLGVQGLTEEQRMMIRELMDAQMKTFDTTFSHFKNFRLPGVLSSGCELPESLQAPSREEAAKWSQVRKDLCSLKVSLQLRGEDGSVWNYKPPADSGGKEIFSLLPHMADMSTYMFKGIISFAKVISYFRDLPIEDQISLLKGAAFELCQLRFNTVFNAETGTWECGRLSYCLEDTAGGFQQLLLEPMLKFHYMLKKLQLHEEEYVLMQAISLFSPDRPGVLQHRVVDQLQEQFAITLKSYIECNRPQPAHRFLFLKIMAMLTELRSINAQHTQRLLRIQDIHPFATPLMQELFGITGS
Sequence of Glutathione peroxidase 1 (Homo sapiens) (P07203 whole entry, looked up): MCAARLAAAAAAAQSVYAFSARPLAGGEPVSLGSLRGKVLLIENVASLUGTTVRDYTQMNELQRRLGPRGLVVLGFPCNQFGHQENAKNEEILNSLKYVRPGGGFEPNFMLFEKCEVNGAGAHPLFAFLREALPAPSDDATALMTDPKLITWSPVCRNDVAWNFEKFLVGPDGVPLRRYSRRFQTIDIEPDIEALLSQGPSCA
Sequence of Cytochrome P450 2C19 (Homo sapiens) (P33261 whole entry, looked up): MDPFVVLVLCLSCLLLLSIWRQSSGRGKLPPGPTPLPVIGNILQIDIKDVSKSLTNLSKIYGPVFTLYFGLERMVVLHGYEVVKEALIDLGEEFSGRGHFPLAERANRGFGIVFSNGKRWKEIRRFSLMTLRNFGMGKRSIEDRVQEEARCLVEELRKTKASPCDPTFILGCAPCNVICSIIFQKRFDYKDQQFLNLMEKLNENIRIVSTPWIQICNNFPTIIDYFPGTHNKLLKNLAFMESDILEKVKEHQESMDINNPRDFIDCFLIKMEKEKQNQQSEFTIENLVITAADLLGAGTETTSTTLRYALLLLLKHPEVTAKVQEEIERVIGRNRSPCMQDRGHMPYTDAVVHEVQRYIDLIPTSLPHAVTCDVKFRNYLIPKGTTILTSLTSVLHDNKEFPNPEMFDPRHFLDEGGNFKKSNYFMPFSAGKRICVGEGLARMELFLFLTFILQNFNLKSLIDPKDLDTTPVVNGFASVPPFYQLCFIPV

CC1=C(/C=C/C(C)=C/C=C/C(C)=C/C(=O)O)C(C)(C)CCC1
inactive: outcome [1] | Potency [2] | Potency [3]

NC1[C@H]2CN(c3nc4c(cc3F)c(=O)c(C(=O)O)cn4-c3ccc(F)cc3F)C[C@@H]12 (some centres undefined)
inactive: outcome [1] | Potency [2] | Potency [3]

CN(C)CCOC(C)(c1ccccc1)c1ccccn1 (centres undefined)
inactive: outcome [1] | Potency [2] | Potency [3]

CCN(CC)CCOC(=O)C1(C2CCCCC2)CCCCC1
inactive: outcome [1] | Potency [2] | Potency [3]

OCCN1CCN(CCCN2c3ccccc3Sc3ccc(Cl)cc32)CC1
inactive: outcome [1] | Potency [2] | Potency [3]

CC12CCC(CC1)C(C)(C)O2
inactive: outcome [4] | Potency [2] | Potency [3] | outcome [5] | outcome [6] | outcome [7] | outcome [8] | outcome [9] | outcome [10] | max response [11] -1.5% | outcome [12] | outcome [13] | outcome [14]

Cc1c(O)cccc1C(=O)N[C@@H](CSc1ccccc1)[C@H](O)CN1C[C@H]2CCCC[C@H]2C[C@H]1C(=O)NC(C)(C)C
inactive: outcome [1] | Potency [2] | Potency [3]

CC(C)(C)[C@]1(O)CCN2C[C@H]3c4ccccc4CCc4cccc(c43)[C@@H]2C1
inactive: outcome [1] | Potency [2] | Potency [3]

COC(=O)C1=C(C)NC(C)=C(C(=O)OC)C1c1ccccc1[N+](=O)[O-]
inactive: outcome [1] | Potency [2] | Potency [3]

CSc1ccc2c(c1)N(CCC1CCCCN1C)c1ccccc1S2 (centres undefined)
inactive: outcome [1] | Potency [2] | Potency [3]

CCN(CC)CCNC(=O)c1c(C)[nH]c(/C=C2\C(=O)Nc3ccc(F)cc32)c1C
inactive: outcome [1] | Potency [2] | Potency [3]

CC(CN(C)C)CN1c2ccccc2CCc2ccccc21 (centres undefined)
inactive: outcome [1] | Potency [2] | Potency [3]

C[C@](N)(Cc1ccc(O)cc1)C(=O)O
inactive: outcome [1] | Potency [2] | Potency [3]

O=C1O[C@H]([C@@H](O)CO)C(O)=C1O
inactive: outcome [15] | outcome [4] | outcome [16] | Potency [2] | Potency [3] | outcome [5] | outcome [6] | outcome [7] | outcome [9] | outcome [10] | max response [11] -0.0092% | outcome [12] | outcome [13]

CCN(CC)C(C)CN1c2ccccc2Sc2ccccc21 (centres undefined)
inactive: outcome [1] | Potency [2] | Potency [3]

Nc1ncnc2c1ncn2[C@@H]1O[C@H](CO)[C@@H](O)[C@H]1O
inactive: outcome [1] | Potency [2] | Potency [3]

CC(=O)OCC(=O)[C@@]1(O)CC[C@H]2[C@@H]3CCC4=CC(=O)CC[C@]4(C)[C@H]3C(=O)C[C@@]21C
inactive: outcome [1] | Potency [2] | Potency [3]

C[C@H](NC(CCc1ccccc1)C(=O)O)C(=O)N1CCC[C@H]1C(=O)O (some centres undefined)
inactive: outcome [1] | Potency [2] | Potency [3]

CC1=C(CC(=O)O)c2cc(F)ccc2/C1=C\c1ccc(S(C)=O)cc1 (centres undefined)
inactive: outcome [1] | Potency [2] | Potency [3]

CN(C)CCC=C1c2ccccc2CCc2ccccc21
inactive: outcome [1] | Potency [2] | Potency [3]

O=C1N=C(O)CN1/N=C/c1ccc(-c2ccc([N+](=O)[O-])cc2)o1
inactive: outcome [1] | Potency [2] | Potency [3]

Nc1cc(=O)[nH]c(N)n1
inactive: outcome [1] | Potency [2] | Potency [3]

O=C(O)c1ccccc1O
inactive: outcome [15] | outcome [4] | outcome [16] | outcome [5] | outcome [6] | outcome [7] | outcome [8] | outcome [9] | outcome [10] | max response [11] -0.219% | outcome [12] | outcome [13] | outcome [14]

CNCCCC1c2ccccc2C=Cc2ccccc21
inactive: outcome [1] | Potency [2] | Potency [3]

CC1=C(C/C=C(\C)CCC[C@H](C)CCC[C@H](C)CCCC(C)C)C(=O)c2ccccc2C1=O
inactive: outcome [15] | outcome [4] | outcome [16] | Potency [3] | outcome [6] | outcome [9] | max response [11] -2.28% | outcome [12] | outcome [14]

NC(N)=NCCC[C@H](N)C(=O)O
inactive: outcome [4] | outcome [16] | outcome [1] | Potency [2] | Potency [3] | outcome [5] | outcome [6] | outcome [7] | outcome [9] | max response [11] -2.87% | outcome [12] | outcome [13] | outcome [14]

CC[C@H]1CN2CCc3cc(OC)c(OC)cc3[C@@H]2C[C@@H]1C[C@H]1NCCc2cc(OC)c(OC)cc21
inactive: outcome [1] | Potency [2] | Potency [3]

CCCn1cnc2c1c(=O)n(CCCCC(C)=O)c(=O)n2C
inactive: outcome [1] | Potency [2] | Potency [3]

CNCCC(Oc1ccc(C(F)(F)F)cc1)c1ccccc1 (centres undefined)
inactive: outcome [1] | Potency [2] | Potency [3]

CCCCN(CCCC)CC(O)c1cc(Cl)cc2c1-c1ccc(Cl)cc1/C2=C/c1ccc(Cl)cc1 (centres undefined)
inactive: outcome [1] | Potency [2] | Potency [3]

C=Cc1c(C)c2cc3[nH]c(cc4nc(cc5nc(cc1[nH]2)C(C)=C5CCC(=O)O)C(CCC(=O)O)=C4C)c(C)c3C=C
inactive: outcome [1] | Potency [2] | Potency [3]
